In PubChem BioAssay AID743145 (Broad Institute, 2013) one finds outcome data, which are given here for 26 compounds.

Measured potencies and affinities stand elsewhere. Active and inactive are the calls of the source. No rule for the calls is given here.

The assay is described as follows: cytotoxicity in COV434 cells, dose response, cytotoxicity control for PAX8 inhibitor project, cell-based, plate reader, dry powder, SA7 (AID 743145). As to conditions: series mostly up to 35 µM.

`O=C(CN1C(=O)c2ccccc2S1(=O)=O)c1ccc(Cl)cc1Cl`: the result was inactive.

Turning to `O=C1/C(=C/c2cccc(Br)c2)SC(=S)N1CCC(=O)N(CCO)c1ccccc1`, the call was inactive.

Take `COc1ccc(S(=O)(=O)N2CCCCN3[C@H](CO)[C@H](c4ccc(C#CC(C)C)cc4)[C@H]3C2)cc1`: the call was inactive.

`O=C(CN1C(=O)c2ccccc2S1(=O)=O)c1ccccc1Cl`: the compound was classed as inactive.

As to `COc1cccc(C#Cc2ccc([C@@H]3[C@@H](C#N)N(C(=O)C4CCCCC4)[C@H]3CO)cc2)c1`, the compound was called inactive.

With `C[C@H]1CN([C@@H](C)CO)C(=O)CCCn2nncc2CO[C@@H]1CN(C)C(=O)Nc1ccc(-c2cccs2)cc1`, the result was inactive.

With `N#C[C@@H]1[C@@H](c2ccc(-c3ccccc3F)cc2)[C@@H](CO)N1C(=O)C1CCC1`, the compound was called inactive.

`O=C(NCCc1ccccc1)c1ccc2c(c1)OCCCO2`: the compound was classed as inactive.

As for `C[C@@H]1CN([C@H](C)CO)C(=O)CCCn2cc(nn2)CO[C@H]1CN(C)C(=O)Nc1ccc(-c2cccs2)cc1`, the compound was classed as inactive.

In the case of `C[C@H](CO)N1C[C@H](C)[C@@H](CN(C)S(=O)(=O)c2ccc(-c3ccccc3)cc2)OCc2cn(nn2)CCCC1=O`, the compound was called inactive.

Take `CCc1cnc(N2[C@@H](C#N)[C@@H](c3ccc(C#CC(C)C)cc3)[C@@H]2CO)s1`: the call was inactive.

For the compound `CC(=O)N1CCOc2ccc(S(=O)(=O)N3CCN(c4cccc(C(F)(F)F)c4)CC3)cc21`, the call was inactive.

On to `N#C[C@H]1[C@@H](c2ccc(C#CC3CCCCC3)cc2)[C@@H](CO)N1S(=O)(=O)c1ccccc1`, for which the compound was classed as inactive.

On to `C[C@@H]1CN([C@@H](C)CO)S(=O)(=O)c2ccc(C#C[C@@H](C)O)cc2O[C@H]1CN(C)Cc1ccc(-c2ccccc2)cc1`, for which the outcome was inactive.

As to `COC(=O)[C@@]1(CCS(=O)(=O)c2ccccc2)N=C(c2ccc(OCCCO)cc2)O[C@H]1c1ccccc1`, the outcome was inactive.

With `C[C@H](CO)N1C[C@H](C)[C@@H](CN(C)Cc2ccc(-c3ccccc3)cc2)Oc2ccc(NC(=O)C3CC3)cc2CC1=O`, the result was inactive.

On to `C[C@H]1CN([C@@H](C)CO)C(=O)Cc2cc(NC(=O)NC3CCCCC3)ccc2O[C@@H]1CN(C)Cc1ccc(-c2ccccc2)cc1`, for which the compound was classed as inactive.

Regarding `COc1ccc(S(=O)(=O)Nc2ccc3c(c2)CC(=O)N([C@@H](C)CO)C[C@H](C)[C@@H](CN(C)Cc2ccc(C(F)(F)F)cc2)O3)cc1`, the outcome was inactive.

For the compound `COc1cccc(C#Cc2ccc([C@H]3[C@@H](C#N)N(C(=O)c4ccccn4)[C@@H]3CO)cc2)c1`, the result was inactive.

As to `O=C(CCS(=O)(=O)c1ccccc1)Nc1nc2ccc(F)cc2s1`, the compound was called inactive.

For the compound `Cc1ccccc1OCC(=O)Nc1cccc(C(=O)O)c1`, the outcome was inactive.

`COc1ccc(S(=O)(=O)Nc2ccc3c(c2)CC(=O)N([C@@H](C)CO)C[C@@H](C)[C@@H](CN(C)Cc2ccc(-c4ccccc4)cc2)O3)cc1`: the compound was called inactive.

Regarding `COc1cccc(-c2ccc([C@H]3[C@@H](CO)N(C(=O)Cc4ccccc4)[C@H]3C#N)cc2)c1`, the compound was classed as inactive.

With `COc1cccc(C#Cc2ccc([C@@H]3[C@@H](C#N)N(C(=O)C4CCCC4)[C@@H]3CO)cc2)c1`, the compound was called inactive.

On to `C[C@H](CO)N1C[C@H](C)[C@H](CN(C)C(=O)Nc2ccc(-c3cccs3)cc2)OCc2cnnn2CCCC1=O`, for which the result was inactive.

`O=C1/C(=C/c2ccccc2)SC(=S)N1CC(=O)N1CCCCC1c1cccnc1` (stereo unspecified): the compound was classed as inactive.
